HSF1 activator = increases HSF-1 driven luciferase reporter signal; NIH3T3-HGL HSF-1 luciferase reporter, MG132, 8 h; 100% = twice DMSO control signal; activation, % at 9 µM; 300,000 compounds, 1.7% hits; AID 504408;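 active = mean replicate activation of at least 50% with a set share of replicates each reaching 50%; inconclusive = only one of those two conditions met; inactive = mean below 50% and too few replicates reaching it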
L929 necroptosis = blocks zVAD induced death of L929 cells | L929 zVAD necroptosis rescue, ATP luminescence, 24 h; with zVAD 60 µM | viability rescue, % at 10 µM | AID 1377 | 220,000 compounds, 0.38% hits;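 active = activation, scaled between plate controls, above about 75%, limit read from the data; inactive = activation under that limit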
TNF death inh = inhibitors of TNF-alpha induced necroptosis in Jurkat FADD-/- cells. Jurkat FADD-/- TNF necroptosis rescue, ATP luminescence, 24 h; 0 = TNF only, 100 = no-TNF cells. activation (protection from cell death), % at 10 µM. 220,000 compounds, 0.068% hits. AID 463075;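 active = activation, meaning protection from cell death, of at least 50% relative to plate controls; inactive = activation below 50%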;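 also: necroptosis triggered by 40 ng/mL TNF-alpha added together with compound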
Hsp70 act = transcriptional activators of Hsp70; HeLa Hsp70 promoter luciferase reporter, luminescence; scaled: vehicle 0, proteasome-inhibitor control 100%; activation, % at 10 µM; 200,000 compounds, 0.04% hits; AID 1203;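 active = activation above the mean across all tested compounds plus 3 SD, cutoff set per campaign, cut at about 5.5% in these data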
A number is an active result; n = inactive; u = inconclusive; x = no result given. Only some compounds are listed: those with a hit (about 1.9% of all), similar ones and a draw of the others.

SMILES | HSF1 activator | L929 necroptosis | TNF death inh | Hsp70 act
Clc1ccc(-n2cc(COCc3ccccc3)nn2)cc1 | 61.3 | n | n | n
c1ccc(CN=C2NN=C(c3ccccc3)CS2)cc1 | n | n | n | n
O=C(NNc1cccc(Cl)n1)C1CC1 | n | n | n | n
O=S(=O)(/N=C(/Nc1cccc2ccccc12)c1ccccc1)c1ccc(F)cc1 | 52 | x | x | x
COc1ccc([N+](=O)[O-])cc1NC(=O)c1ccccc1N(C)S(C)(=O)=O | n | n | n | n
O=C(CSc1cccs1)Nc1ccc(Cl)cc1 | 65.5 | n | n | x
Cc1ccnc(NC(=O)Cc2ccc(-c3ccccc3)cc2)c1 | 77.7 | x | x | x
COCc1nc2ccccc2n1CCc1ccccc1 | n | x | x | x
COc1cc(CC(=O)N(c2ccccc2)c2nc(C)cs2)cc(OC)c1OC | 61.6 | n | n | n
CCCN1CCN(CCCNC(=O)c2ccc3c(Cl)c4c(nc3c2)CCCC4)CC1 | 160 | x | x | x
CC(=O)C1=C(O)C(=O)N(c2ccc(Br)cc2)C1c1ccc(Br)cc1 (centres undefined) | n | x | x | x
COc1ccccc1NC(=O)Nc1nc(CC(=O)N2CCN(c3ccccc3)CC2)cs1 | 61.6 | x | x | x
COc1ccc(OC)c(S(=O)(=O)Nc2c(NC3CCCCC3)c3ccccc3oc2=O)c1 | n | x | x | x
COc1ccc(-c2noc(-c3ccc(Cl)cc3[N+](=O)[O-])n2)cc1OC | 53 | n | n | n
COCCn1c(N)c(Sc2ccc([N+](=O)[O-])cc2)c(=O)[nH]c1=O | n | n | n | n
CCOC(=O)C1(CCOc2ccccc2)CCN(Cc2cc(OC)c3c(c2)OCO3)CC1 | 57 | n | n | n
COc1ccc(/C=N/Nc2nc3ccccc3[nH]2)c(OC)c1OC | 108.2 | n | n | x
O=c1c(NCCc2ccc(Cl)cc2)c(-c2ccccc2)c1=O | n | x | x | x
C=C1SC(=Nc2ccccc2Cl)N(C(=O)c2sc3ccccc3c2Cl)C1(C)C | 57 | n | n | x
CCN1C(=O)c2cccc3c(S(=O)(=O)Nc4ccccc4OC)ccc1c23 | 59.4 | n | n | n
COC1C=CC=C(C)C(=O)NC2=CC(=O)C(N)=C(CC(C)CC(OC)C(O)C(C)C=C(C)C1OC(N)=O)C2=O (centres undefined) | 69 | x | x | x
O=C1OC(c2ccc(F)cc2)=N/C1=C\C=C/c1ccccc1 | n | x | x | x
CCc1ccc(NC(=O)c2ccccc2Br)cc1 | n | n | n | n
Cc1ccc(CSc2nnc(C(F)(F)F)n2Cc2ccc(F)cc2)cc1 | n | n | n | n
COc1ccccc1-c1nn2c(-c3ccco3)nnc2s1 | 61.8 | n | n | n
SMILES | HSF1 activator | L929 necroptosis | TNF death inh | Hsp70 act
CC(OC(=O)CCN=C1NS(=O)(=O)c2ccccc21)C(=O)Nc1ccc(F)cc1 (centres undefined) | n | x | x | x
CC(NC(=O)CCCCCN1C(=O)c2ccccc2C1=O)c1ccc2c(c1)CCCC2 (centres undefined) | n | n | n | n
O=C1CCC(C(=O)Nc2ccc(Cl)cc2)N1 (centres undefined) | n | x | x | x
Nc1cc(Cl)ccc1N1CCCCCC1 | n | n | n | n
Cc1ccc(NC(=O)c2cnc3ccccc3n2)cc1C | 62.5 | n | n | x
Cc1ccccc1/[N+]([O-])=C/c1cccs1 | 95 | n | n | n
C=C(C(=O)c1ccccc1)C(C(=C)C(=O)c1ccccc1)c1ccc(OC)cc1 | 143 | n | n | x
COc1ccc(CC(=O)Nc2ccc(-c3cn4cccc(C)c4n3)cc2)cc1OC | n | n | n | n
CC1Cc2ccccc2N1C(=O)/C=C/c1cccc(F)c1 (centres undefined) | 70 | n | n | n
COc1ccc(C(=O)NCc2nnc(SCC(=O)c3ccc(F)cc3)n2C)cc1OC | n | x | x | x
CCOC(=O)c1c(C)n(C)c2ccc(O)c(CN3CCN(C)CC3)c12 | 55.6 | n | n | n
O=C(Nc1ccccc1)c1cc2ccc3ccccc3c2s1 | u | n | n | x
Cc1ccc(C(C(=O)NC2CCCCC2)N(C(=O)Cc2c[nH]c3ccccc23)c2ccccc2)o1 (centres undefined) | 58.1 | n | n | n
Cc1ccccc1-c1noc(-c2ccc(Cl)cc2)n1 | n | n | n | n
Cc1ccccc1/C=C1\OC(=O)c2ccccc21 | n | n | n | n
O=C(Nc1ccc(Br)cc1)c1cc2ccccn2n1 | 70.6 | n | n | x
COC(=O)c1ccc(NC(=O)C(=O)c2c[nH]c3ccccc23)cc1 | n | x | x | x
CCOC(=O)c1c(NC(=O)CSc2nnc(CNc3ccc(F)cc3)o2)sc(C)c1C | n | n | n | n
CC(=O)c1cccc(NC(=O)c2ccc3ccccc3c2)c1 | 55.4 | x | x | x
Cc1cc(OCC(=O)N(Cc2ccco2)C2CCS(=O)(=O)C2)cc(C)c1Cl (centres undefined) | 57 | n | n | x
O=C(/C=C/c1c(F)cccc1Cl)N1CCOCC1 | n | x | x | x
COc1ccc(C2Nc3ccccc3C(=O)N2c2ccc(C)cc2)cc1COc1ccccn1 (centres undefined) | 57.9 | n | n | n
Cc1cc(C)cc(-n2c3nc4ccccc4nc3c3c(=O)n(Cc4ccco4)cnc32)c1 | 119 | n | n | n
COc1ccc(CNC(=O)Nc2cccs2)cc1OC | n | n | n | n
Cc1csc(NC(=O)CSc2nnc(CCNC(=O)c3cccs3)n2C)n1 | n | n | n | n
SMILES | HSF1 activator | L929 necroptosis | TNF death inh | Hsp70 act
Cc1ccc(-c2nc3ccccc3[nH]2)cc1NC(=O)c1ccc2c(c1)OCO2 | 88 | n | n | n
Cc1ccc(-c2nc3ccc([N+](=O)[O-])cc3[nH]2)cc1 | 60.7 | n | n | n
O=C(NCc1ccc(Cl)cc1Cl)Nc1ccccc1 | 71.5 | x | x | x
COc1ccc(CCN2CC(C(=O)NCc3cc(C)on3)CCC2=O)cc1 (centres undefined) | 74 | x | x | x
COc1ccc(Cc2nnc(SCC(=O)Nc3ccc(N4CCOCC4)cc3)o2)cc1 | 61 | x | x | x
Cc1ccc(C(O)(C(=O)NN(C(=O)c2ccccc2)c2ccccc2)c2ccc(C)cc2)cc1 | n | n | n | n
Cc1cc(C)n2nc(C(=O)N/N=C/c3ccccc3Cl)nc2n1 | n | n | n | n
COc1cc(NC(=O)COC(=O)c2ccc(S(=O)(=O)N3CC(C)CC(C)C3)cc2)c(C)cc1[N+](=O)[O-] (centres undefined) | n | n | n | n
CCOC(=O)CSc1nc(-c2ccncc2)ccc1C#N | 64 | n | n | n
CCN1CCN(c2oc(/C=C/c3ccccc3)nc2C#N)CC1 | n | n | n | x
CCOC(=O)C1(CCOc2ccccc2)CCN(Cc2cccc3c2OCO3)CC1 | n | n | n | n
COc1ccccc1NC(=O)Nc1nnc(Cc2ccccc2F)s1 | n | x | x | x
Clc1ccc(C2=NNC(=NCc3ccccc3)SC2)cc1 | n | n | 56.1 | n
CN1C(=O)C(CC(=O)Nc2ccc(Cl)cc2)N(Cc2ccco2)C1=S (centres undefined) | 53 | n | n | n
Cc1ccc(N(NC(=O)C(O)(c2ccccc2)c2ccccc2)C(=O)CCl)cc1 | 75.4 | n | n | n
Cc1cc(N/C=C/C(=O)c2ccc(Br)cc2)no1 | 55 | n | n | n
